Bioassay records from PubChem BioAssay.
Compounds with a hit are over-represented: about 2.5% of the library has one in this group of screens.
GC-B act: GC-B (human) receptor activation; P20594; HEK293-GC-B cells, CNP EC30, cGMP TR-FRET; 0% at EC30 CNP, 100% saturating CNP; activation, % at 10 µM; AID 1920062; 0.11% of 370,000 active;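 active = activation at 10 µM reaching about 35% in either raw or pattern-adjusted values, limit read from the data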
Target sequence (P20594 whole entry, looked up): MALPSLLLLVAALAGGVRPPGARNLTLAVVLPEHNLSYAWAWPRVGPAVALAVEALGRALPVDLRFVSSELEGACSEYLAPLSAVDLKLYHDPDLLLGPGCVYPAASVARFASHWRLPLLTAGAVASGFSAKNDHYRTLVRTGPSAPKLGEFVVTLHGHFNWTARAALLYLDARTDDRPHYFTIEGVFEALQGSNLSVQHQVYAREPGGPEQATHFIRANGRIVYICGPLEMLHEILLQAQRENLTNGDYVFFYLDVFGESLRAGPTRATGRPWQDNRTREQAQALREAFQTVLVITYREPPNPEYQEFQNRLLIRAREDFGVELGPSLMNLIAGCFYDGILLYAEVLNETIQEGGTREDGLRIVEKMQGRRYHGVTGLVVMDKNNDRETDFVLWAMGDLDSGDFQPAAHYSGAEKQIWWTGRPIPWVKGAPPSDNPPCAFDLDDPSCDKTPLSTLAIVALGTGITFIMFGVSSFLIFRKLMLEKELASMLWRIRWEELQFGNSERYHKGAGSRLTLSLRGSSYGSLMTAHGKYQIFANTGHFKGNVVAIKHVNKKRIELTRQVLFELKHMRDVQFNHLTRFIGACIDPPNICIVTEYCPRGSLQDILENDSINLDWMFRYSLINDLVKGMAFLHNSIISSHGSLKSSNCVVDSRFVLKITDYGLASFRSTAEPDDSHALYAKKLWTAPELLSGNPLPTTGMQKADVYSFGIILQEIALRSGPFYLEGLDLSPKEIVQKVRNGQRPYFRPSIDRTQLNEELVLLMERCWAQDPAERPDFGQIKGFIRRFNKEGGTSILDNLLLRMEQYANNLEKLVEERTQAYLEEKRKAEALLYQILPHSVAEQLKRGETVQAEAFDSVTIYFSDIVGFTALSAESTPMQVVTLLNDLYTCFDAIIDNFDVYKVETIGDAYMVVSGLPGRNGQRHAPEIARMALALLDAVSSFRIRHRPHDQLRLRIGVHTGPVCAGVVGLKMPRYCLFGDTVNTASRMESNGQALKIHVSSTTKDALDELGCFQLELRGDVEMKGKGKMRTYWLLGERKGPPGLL
HSF-1 act: increases HSF-1 driven luciferase reporter signal. NIH3T3-HGL HSF-1 luciferase reporter, MG132, 8 h; 100% = twice DMSO control signal. activation, % at 9 µM. 1.7% of 300,000 active. AID 504408;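 active = mean replicate activation of at least 50% with a set share of replicates each reaching 50%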;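 also: 0% = median of the neutral control wells and 100% = twice that signal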
HSF1 inh: HSF1 inhibition | NIH3T3-HGL HSE-luciferase, MG132-induced, luminescence 8 h; hits give low values | activity change, negative = inhibition, % at 7.5 µM (by protocol) | 0.77% of 300,000 active;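 active = more than half of replicate wells show activity change below -50%, luminescence cut by over half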;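 also: luciferase reports HSF-1 transcriptional activity via heat shock element; 0% = median of DMSO wells and -100% = zero luminescence signal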
GC-A act: GC-A (human) enzyme activation | P16066 | HEK293 GC-A cells, cGMP TR-FRET, EC30 ANP; 0% at EC30 ANP, 100% saturating ANP | activation, % at 10 µM | 0.14% of 370,000 active; in the data active = activation above about 40%
aDG glyco up: increases alpha dystroglycan glycosylation | Pro5-aDG cells, alpha-DG glycosylation AlphaScreen (IIH6); 0% Pro5, 100% B10-LARGE cell signal | activation, % at 10 µM | 0.22% of 360,000 active;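 active = activation of at least 8% versus controls, or a plate z-score of at least 8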;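 also: Pro5 are CHO cells carrying HIG-tagged alpha-DG that lacks glycosylation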
Dyrk1A ADPGlo: blocks rat Dyrk1A kinase activity | Q63470 | ADP-Glo luminescence, NFATc1 peptide | inhibition, % at 12.5 µM | 0.43% of 310,000 active; in the data active = inhibition above about 50%;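 also: plate controls were vehicle with enzyme for no effect and no enzyme for full effect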
Active calls of the source: *; · = no result given.

SMILES	GC-B act	HSF-1 act	HSF1 inh	GC-A act	aDG glyco up	Dyrk1A ADPGlo
COc1ccc(N2CC(C(=O)NCCc3c[nH]c4ccccc34)CC2=O)cc1 (stereo unspecified)	2.9	-22.6	-2.2	1.1	0.1	4.3
CCOC(=O)c1c(NC(=O)COc2ccccc2OCC)sc2c1CC(C)(C)NC2(C)C	·	6.3	-2.6	·	-0.7	-2.5
COc1ccccc1-c1cc(-c2ccc(O)cc2)nc(N)c1C#N	-9.2	5.7	16.7	41.2*	-0.1	5.7
CCOc1ccc(NC(=S)Nc2ccc3nsnc3c2)cc1	-5.9	7.8	8.1	-1.6	7.8*	8.9
O=[N+]([O-])c1ccc(S(=O)(=O)c2cccc(C(F)(F)F)c2)nc1	·	-94.8	-95.3*	·	-0.3	·
CN(Cc1ccccc1)CC(O)COc1ccc(CNCc2ccc(Cl)s2)cc1 (stereo unspecified)	-8.0	19.4	2.7	1.7	6.2*	-1.1
COC(=O)c1nn(-c2ccccc2)c(Sc2ccccc2)c1/C=N/O	0.8	10.1	14.4	20.4	0.1	-2.1
Cc1c(/C=N/NC(=O)c2cccnc2)c2ccccc2n1Cc1ccccc1	29.0	-13.1	-3.8	58.2*	3.1	1.5
CC1=CC(=C2C(=O)c3ccccc3C2=O)C=C(C)N1C	-3.3	22.8	13.7	8.1	-0.2	3.3
Cc1ccc(Cn2cc(C(=O)c3ccc(F)cc3)c(=O)c3cc4c(cc32)OCCO4)cc1	37.5*	10.1	-2.1	28.3	0.0	12.6
CSc1nnc(NC(=O)c2nc(S(=O)(=O)Cc3ccccc3)ncc2Cl)s1	7.4	-27.9	-26.9	5.6	-0.4	-0.2
COC(=O)C1(C)NC(c2ccc(O)cc2)C2C(=O)N(c3ccccc3)C(=O)C21 (stereo unspecified)	-0.4	29.6	8.5	4.5	-0.1	0.0
O=C(NCCc1ccccc1)c1cccc(Br)c1	-4.5	64.8*	37.3	-3.8	0.0	4.6
O=C1COc2ccccc2N1Cc1ccccc1Cl	4.2	17.1	8.5	-1.4	2.9	-4.2
CCCc1nn(C)c2c(=O)[nH]c(-c3cc(S(=O)(=O)N(CCO)CCO)ccc3OCC)nc12	56.5*	-9.5	-6.3	50.1*	0.0	8.2
Cc1cc(NC(=O)CSCc2ccc([N+](=O)[O-])cc2)no1	0.8	5.3	7.0	-0.4	0.0	·
COc1ccc(OCCCC(=O)NNC(=O)c2ccncc2)cc1	-0.3	-4.6	-2.7	1.2	0.2	-3.7
COc1cc(/C=C2\CC(C(C)(C)C)C/C(=C\c3cc(OC)c(OC)c(OC)c3)C2=O)cc(OC)c1OC (stereo unspecified)	2.7	53.3*	40.7	11.2	-0.6	1.9
Cc1ccc(NC(=S)Nc2cccc3ccccc23)cc1	-1.4	-82.5	-79.9*	0.3	0.8	4.9
Cc1ccccc1NC(=O)c1nc[nH]c1C(=O)NCc1ccccc1	-3.3	58.8*	21.6	2.0	0.2	-7.0
C=CCc1ccc(OCC(O)CN2CCC(Cc3ccccc3)CC2)c(OC)c1 (stereo unspecified)	-7.3	-1.8	0.3	-2.3	1.6	21.0
O=C(NC(=S)N1CCN(c2c(Cl)cccc2[N+](=O)[O-])CC1)c1cccs1	2.5	-94.5	-94.9*	-4.6	-0.1	0.4
COc1ccc(-c2noc(CCCOc3ccccc3)n2)cc1OC	3.1	-0.6	-2.8	4.2	0.4	0.5
CCc1nc2ccc(C(=O)Nc3cccc(OC)c3)cn2c1N(C)CCCc1ccccc1	3.9	·	·	-0.9	0.4	·
COc1ccc(C(=O)C2CCCN(S(=O)(=O)C(C)C)C2)c(C)c1 (stereo unspecified)	-1.8	62.2*	15.1	2.8	0.3	-0.9
SMILES	GC-B act	HSF-1 act	HSF1 inh	GC-A act	aDG glyco up	Dyrk1A ADPGlo
CSc1ccccc1C(=O)C1CCCN(C(=O)c2csnn2)C1 (stereo unspecified)	2.8	11.7	6.1	1.9	-0.1	0.8
COc1ccc(NC(=O)CC2SC(=O)NC2=O)cc1 (stereo unspecified)	-2.9	-3.6	-5.9	4.8	0.4	-0.7
O=C(NCc1ccc(Cl)cc1)c1cc2c(s1)CS(=O)(=O)C2	-0.7	13.8	4.0	1.3	-0.3	1.1
Cc1ccccc1/C=N/Nc1ccnc2cc(Cl)ccc12	1.1	41.6	9.4	0.5	1.8	4.5
Cn1c(SCc2ccccc2Cl)nc2ccccc21	4.4	93.1*	40.1	1.2	0.0	1.4
CCCNC(=O)c1oc2ccc3c(c2c1C)C(=O)CC(C)(C)O3	6.4	59.1*	51.7	6.5	1.5	0.0
O=C(Cn1nnc2ccccc21)c1ccc(Br)cc1	-3.1	10.8	13.6	-4.5	-0.1	-7.7
N#C/C(=C/c1ccc(Br)o1)C(N)=S	·	7.7	-2.1	·	·	·
CCCNC(=O)c1noc2c1CCc1cc(OC)ccc1-2	-2.9	66.7*	17.6	1.5	0.1	-2.3
CCc1nc(SCC(=O)NCCc2ccc(OC)c(OC)c2)c2c(=O)n(C)c(=O)n(C)c2n1	-0.8	-82.6	-77.7*	0.2	0.2	1.1
O=C(Nc1cnn(Cc2c(Cl)cccc2Cl)c1)C(c1ccccc1)c1ccccc1	-1.7	-13.1	6.5	1.9	0.8	4.5
CCOc1ccc(S(=O)(=O)N(CCO)CCO)cc1-c1nc2c(C(C)(C)C)nn(C)c2c(=O)[nH]1	62.5*	6.5	2.8	58.4*	-0.6	1.0
Cn1c(SCC(=O)NCC2CCCO2)ncc(C(=O)Nc2ccc(Cl)cc2)c1=O (stereo unspecified)	-10.6	57.5*	29.2	45.3*	0.0	7.2
C#CCOc1c(Cl)cc(/C=C2/C(=O)ON=C2C)cc1OCC	1.8	52.1*	16.0	9.6	-0.1	-5.1
COc1ccc(N2CC(C(=O)NCCc3ccc(OC)c(OC)c3)CC2=O)cc1 (stereo unspecified)	4.4	-7.3	-10.2	0.2	-0.2	4.0
COC(=O)C1=C(C)N(Cc2ccccc2C(F)(F)F)C(=NCc2ccc(C(F)(F)F)cc2)NC1c1cccc(C(F)(F)F)c1 (stereo unspecified)	4.2	·	·	-0.6	·	·
CC[C@@]1(C(=O)OC)N[C@H](CN(C)C(=O)COc2ccccc2)[C@@H]2C(=O)N(C)C(=O)[C@@H]21	6.3	·	·	0.3	-0.3	2.5
Cc1cc(C)n(C(=O)c2ccc(C)c(Br)c2)n1	-5.6	-5.5	2.2	-3.6	0.1	-0.5
COC(=O)c1ccc(NC(=O)CN(c2ccc3c(c2)OCO3)S(C)(=O)=O)cc1	-7.6	19.4	17.2	1.4	0.1	-7.8
NC(=O)c1ccccc1OCC(=O)Nc1ccc(Cl)c(Cl)c1	-6.3	91.3*	50.4	-5.1	0.2	·
O=C(CN1CCOCC1)Nc1ccc(N2CCN(c3ccccc3)CC2)c(F)c1	4.0	-19.2	2.9	3.6	0.2	·
Cn1c(CSc2ccccc2)c(C#N)c2ccccc21	3.1	90.0*	28.9	-3.2	-0.2	9.6
